High-throughput results: PubChem BioAssay, several laboratories
Hits are enriched below; roughly 3.4% of the tested compounds scored in any of these assays.
ssDAF12 agonist = activators of S. stercoralis DAF-12 nuclear receptor | HEK293 ssDAF-12/GRIP1 lit1-tk-luc reporter, luminescence; % of 3 µM dafachronic acid response | activation, % at 6.8 µM | 370,000 compounds, 1% hits | AID 652126;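 active means activation above the mean over all tested compounds plus 3 SD, cut at about 0.9% in these data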
APP 5'UTR act = activates APP 5'UTR luciferase reporter | SH-SY5Y APP 5'UTR luciferase reporter, luminescence; zero percent = DMSO vehicle wells | 190,000 compounds, 1% hits | AID 1276 | activation, % at 2 µM;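 active means activation above a set limit, based on mean plus 3 SD of controls, cut at about 140% in these data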
NF-kB expr up = compounds increasing NF-kB expression in human neuronal cells | NF-kB reporter expression; hits give high values | fold change at 12.5 µM | 190,000 compounds, 1.6% hits; in the data active means fold change above about 3.3
hgDAF12 agonist = activates the H. glycines DAF-12 receptor ligand-binding domain | HEK293 GAL4-hgDAF12 UAS-luciferase reporter, agonist luminescence; normalized to butyrate control | activation, % at 6.8 µM | 370,000 compounds, 1.8% hits;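 active means activation above a cutoff set at the mean of all screened compounds plus 3 SD, cut at about 10% in these data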
hcDAF-12 act = activators of H. contortus DAF-12 nuclear receptor; HEK293 hcDAF-12 lit1-tk-luc reporter, luminescence; 0% DMSO, 100% Δ7-dafachronic acid; activation, % at 6.8 µM; 370,000 compounds, 1.4% hits; AID 652067;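 active means activation above the mean of all tested compounds plus 3 SD, cut at about 5.5% in these data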
Numbers stand for hits; n = inactive; x = not tested or not shown.

SMILES | ssDAF12 agonist | APP 5'UTR act | NF-kB expr up | hgDAF12 agonist | hcDAF-12 act
COc1cccc([C@H]2NC(=O)C/C=C/[C@@H](C)[C@@H](c3cccc(OC)c3)NC(=O)C/C=C/[C@H]2C)c1 | n | x | x | n | n
COc1ccc(N/C=C\C(=O)c2ccc3c(c2)OCO3)cc1 | n | n | 8.4 | n | n
CCOC(=O)[C@@]12CN(C(=O)OC(C)(C)C)CC=C1N(Cc1ccc(OC)cc1)C(=O)[C@H]2CC(=O)N1CCN(C(=O)c2ccco2)CC1 | n | x | x | n | n
COCCNC(=O)Cn1nc(-c2ccc(Cl)cc2)c2ccccc2c1=O | 10.8 | x | x | n | n
COCCCN1C(=O)[C@H](CC(=O)NCC23CC4CC(CC(C4)C2)C3)[C@]2(C(=O)OC)CCCCC=C12 | n | x | x | n | n
Cc1cccc(-c2cccc3c4c([nH]c23)[C@@H]2C[C@H]3[C@@H](C(=O)N2CC4)[C@H](C)ON3C)c1 | n | x | x | n | n
Cc1ccccc1CC(=O)N1CCC(n2nnc3ncccc32)CC1 | n | x | x | n | n
COc1cc(NC(=O)C2CCCCC2)c(OC)cc1NC(=O)c1ccco1 | n | n | n | n | n
O=C(/C=C/c1ccccc1)Nc1ccc(N2CCCCC2)cc1 | n | n | n | 13 | n
Cc1cc(C(=O)CSc2nnc(N)s2)c(C)n1Cc1ccco1 | n | 235 | 4.1 | n | n
Cc1nn2c(-c3ccncc3)ccnc2c1Cl | n | n | n | 11.7 | n
Cc1nnc(C)n1/N=C/c1cc2ccccc2nc1Cl | n | n | n | n | n
CCN(C(=O)[C@@H]1CC(=O)O[C@@H]1c1ccccc1)c1ccccc1 | n | x | x | n | n
COc1cc(C(=O)N/N=C(\C)c2ccc(NC(=O)Cc3ccccc3)cc2)ccc1O | 1.1 | x | x | n | n
O=c1c2c3c(sc2nc2n1CCCCC2)CCCCC3 | x | n | n | x | x
CCOCCCNC(C(=O)Nc1ccc(OC)c(Cl)c1)c1ccccc1 (stereo not drawn) | n | 169 | n | n | n
O=C(CSc1nc2ccccc2c(=O)n1-c1ccccc1)N/N=C/C=C/c1ccccc1[N+](=O)[O-] | n | n | n | n | n
CCn1c2ccccc2c2cc(C=NNC(=O)c3ccoc3C)ccc21 | n | x | x | 11.5 | n
C=CCN=Cc1c(C)[nH]n(-c2ccccc2)c1=O | n | n | 10.8 | n | n
CCOC(=O)c1ccccc1NC(=O)c1n[nH]c(=O)c2ccccc12 | n | n | 3.7 | n | n
O=C(/C=C/c1ccccc1Cl)c1ccc[nH]1 | n | n | 4.3 | n | n
CCC(Cc1ccccc1)NC(=O)Cn1ncc2ccsc2c1=O (stereo not drawn) | 1.0 | n | n | 11 | 5.9
Cc1ccc2nc3c(cc(C(=O)NCc4ccccc4)c(=N)n3CCCn3ccnc3)c(=O)n2c1 | n | x | x | n | n
Cn1c(CNC(=O)c2ccccc2F)cc2ccccc21 | n | x | x | n | n
CCN(CC)c1ccc(/C=N/Nc2nn[nH]n2)cc1 | n | x | x | n | n
SMILES | ssDAF12 agonist | APP 5'UTR act | NF-kB expr up | hgDAF12 agonist | hcDAF-12 act
Cc1cc(C)c(NC(=O)COc2nncc3ccccc23)c(C)c1 | 1.6 | n | n | n | n
COc1ccc2nc(NC(C)=O)sc2c1 | n | n | n | 12 | n
CCOC(=O)[C@@]12CCCC=C1N(CCc1ccc(Cl)cc1)C(=O)[C@H]2CC(=O)NCc1ccc(OC)c(OC)c1 | n | x | x | n | n
Cc1cccc(-c2nnc(SCc3cccc4ccccc34)n2-c2ccc(Cl)cc2)c1 | n | x | x | n | n
O=C(CSc1ccc2ccccc2c1)N1CCN(c2ccc(O)cc2)CC1 | n | x | x | n | n
CN1CCN(C(=O)c2ccccc2NC(=O)c2sc3ccccc3c2Cl)CC1 | n | x | x | n | n
CCOC(=O)c1cc(-c2ccc(OC)cc2)n[nH]1 | n | x | x | n | n
COc1cc(C)ccc1OCc1cc(C(=O)NC(C)Cn2cncn2)no1 (stereo not drawn) | n | x | x | 11.1 | n
CCC(Cc1ccccc1)NC(=O)Cn1cccc1C(=O)c1ccccc1 (stereo not drawn) | n | x | x | n | n
Cc1ccc(OC(=O)c2ccc(S(=O)(=O)N(C)C)cc2)c(-n2nc3ccccc3n2)c1 | n | n | 4.48 | 12.0 | n
Cc1noc(C)c1-c1ccc(C(=O)NC2CCCCC2)c2occc12 | 1.7 | x | x | n | n
Cc1ccnc(NC(=S)N2CCC(Nc3cccc(C(F)(F)F)c3)CC2)c1 | n | x | x | n | n
CCCCCN1CCCCC(NC(=O)C2CCCCC2)C1=O (stereo not drawn) | n | x | x | n | n
CC(=O)c1c(C)[nH]c(C(=O)Nc2ccc(F)c(F)c2F)c1C | n | x | x | n | n
Cc1ccccc1-c1nc2ccccc2[nH]1 | n | n | n | n | n
Fc1c(F)c(F)c(N/N=C/c2c[nH]c3ccccc23)c(F)c1F | n | n | 13 | n | 6.3
O=c1/c(=C/c2ccccn2)sc2nc3ccccc3n12 | 1.3 | n | 4.8 | n | n
COC(=O)N1CCCC1c1cccc2[nH]cc(C)c12 (stereo not drawn) | n | x | x | n | n
C=CCNC(=O)NC[C@@]1(C(=O)OC)CC(=O)N(C)[C@@H]1c1ccccc1 | n | x | x | n | n
COc1cccc(N2CC(C(=O)Nc3nnc(SCC(=O)Nc4ccc(NC(C)=O)cc4)s3)CC2=O)c1 (stereo not drawn) | n | x | x | n | n
O=C(/C=C/c1ccccc1)Nc1cc(C(=O)O)cc(C(=O)O)c1 | n | n | n | n | n
NNC(=O)c1ccc(Cn2cc(Br)cn2)cc1 | n | n | n | n | n
Oc1ccc(-c2csc(Nc3ncccn3)n2)c(O)c1 | n | 154.5 | 8.09 | 24.7 | n
O=C(N/N=C/c1ccoc1)c1ccccc1 | 1.1 | x | x | 10.7 | n
CCCCN1CCS(=O)(=O)N(Cc2cn(Cc3ccccc3Br)nn2)C(C(=O)OC)C1 (stereo not drawn) | n | x | x | n | n
SMILES | ssDAF12 agonist | APP 5'UTR act | NF-kB expr up | hgDAF12 agonist | hcDAF-12 act
CCOc1ccc(/C=N/OCC(=O)Nc2cc(C)on2)cc1 | 1.6 | n | n | n | n
O=[N+]([O-])/C=C/c1cc2ccccc2[nH]1 | n | x | x | n | 5.8
CCOC(=O)c1ccc(COc2ccc(C(C)C)cc2)o1 | n | n | n | n | n
O=C(N/N=C/c1ccc(-c2ccccc2C(=O)O)o1)c1cccs1 | n | n | n | 12.1 | n
COc1ccc(CNC(=O)CSc2nc3c([nH]2)c(=O)n(C)c(=O)n3C)cc1 | n | x | x | n | n
COc1ccc2c(C)cc(N3CCOCC3)nc2c1 | n | n | n | n | n
O=C(N/N=C1/CC2C=CCC12)c1ccco1 (stereo not drawn) | 1.0 | n | n | 11 | n
O=[N+]([O-])c1ccc2nc(-c3ccccc3)oc2c1 | n | n | n | n | n
CCN1CCN(c2nc(-c3cccnc3)nc3ccccc23)CC1 | n | n | n | n | 5.7
Cc1nc(Sc2nnnn2C)c2c3c(sc2n1)CCC3 | n | n | 12.3 | n | n
CCOC(=O)Nc1ccc2nc(N3CCCCCC3)sc2c1 | n | x | x | 11 | n
O=C(NCC(c1ccco1)N1CCCC1)c1ccccc1Sc1ccc(C(F)(F)F)cc1[N+](=O)[O-] (stereo not drawn) | 1.1 | x | x | n | n
Cc1occc1C(=O)OCC(=O)Nc1ccc(F)cc1 | n | n | n | 11 | n
